Source: PubChem BioAssay AID651598 (Sanford-Burnham Center for Chemical Genomics, 2012)
Several values for one entry are separate records, joined by “and”; a condition that tells them apart may be missing. Equal values may be shown once.

These compounds were tested against Apelin receptor (Homo sapiens) (UniProt P35414) (assay: APJ beta-arrestin recruitment blockade alongside CXCR6 – cell-based, DiscoveRx, panel, CHO-K1, counter-screen for CXCR6 antagonist project, SAR follow-up (AID 651598)). Conditions: CHO-K1 PathHunter beta-arrestin luminescence, antagonist mode; run 5, at 80 µM (top of the series).
Apelin receptor (Homo sapiens), sequence (P35414 whole entry, looked up): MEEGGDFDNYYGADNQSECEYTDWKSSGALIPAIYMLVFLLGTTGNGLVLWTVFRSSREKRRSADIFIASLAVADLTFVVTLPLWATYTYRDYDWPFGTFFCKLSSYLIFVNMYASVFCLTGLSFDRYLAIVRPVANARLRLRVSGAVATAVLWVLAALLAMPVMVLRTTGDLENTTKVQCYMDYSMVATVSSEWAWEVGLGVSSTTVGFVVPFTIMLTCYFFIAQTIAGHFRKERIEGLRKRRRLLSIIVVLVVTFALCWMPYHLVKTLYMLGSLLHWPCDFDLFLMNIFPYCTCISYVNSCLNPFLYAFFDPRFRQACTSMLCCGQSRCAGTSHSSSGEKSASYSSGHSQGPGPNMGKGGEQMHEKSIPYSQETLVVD

SMILES | inhibition
COc1cc(C(=O)NC2CC3CCC(C2)N3CC(=O)Nc2ccccc2)cc(OC)c1OC (stereo not drawn) | -14.1% and -9.09%
COc1cc(C(=O)NC2CCN(CC(=O)Nc3ccccc3)CC2)cc(OC)c1OC | -5.74%
COc1cc(C(=O)NC2CC3CCCC(C2)N3CC(=O)Nc2ccccc2)cc(OC)c1OC (stereo not drawn) | 11% and 14.6% and 16%
